Reference: PubChem BioAssay AID1479146 (National Center for Advancing Translational Sciences (NCATS), 2020)
Records with an inconclusive call do not appear. Activity calls are given as the source filed them. Calls follow the shape of the full dose curve.

test: Confirmatory qHTS for Huh7 cytotoxicity: counterscreen for inhibitors of MERS-S pseudo-typed particle cell entry; conditions: viability; series mostly up to 57.1 µM; activity change, negative = cytotoxicity: at the top concentration

| Compound | activity change, negative = cytotoxicity | Potency |
| --- | --- | --- |
| CN(C/C=C/c1ccccc1)Cc1cccc2ccccc12 | -7.41% (inactive) | – |
| CN(C)CCC=C1c2ccccc2C(C)(C)c2ccccc21 | -3.85% (inactive) | – |
| CCC(C)(C)C(=O)O[C@H]1C[C@@H](C)C=C2C=C[C@H](C)[C@H](CC[C@@H]3C[C@@H](O)CC(=O)O3)[C@H]21 | 0% (inactive) | – |
| COc1cccc2c1C(=O)c1c(O)c3c(c(O)c1C2=O)C[C@@](O)(C(C)=O)C[C@@H]3O[C@H]1C[C@H](N)[C@H](O)[C@H](C)O1 | – | 6.07 µM (active) |
| CC(=O)OCC1=C(C(=O)O)N2C(=O)[C@@H](NC(=O)Cc3cccs3)[C@H]2SC1 | 0% (inactive) | – |
| COc1cccc2c1C(=O)c1c(O)c3c(c(O)c1C2=O)C[C@@](O)(C(=O)CO)CC3OC1CC(N2CCOC(OC)C2)C(O)C(C)O1 (some centres not stated) | – | 0.136 µM (active) |
| CCc1c2c(nc3ccc(OC(=O)N4CCC(N5CCCCC5)CC4)cc13)-c1cc3c(c(=O)n1C2)COC(=O)[C@]3(O)CC | 0% (inactive) | – |
| CCCCCCNC(=O)n1cc(F)c(=O)[nH]c1=O | -9.95% (inactive) | – |
| CCCCc1oc2ccccc2c1C(=O)c1cc(I)c(OCCN(CC)CC)c(I)c1 | -7.39% (inactive) | – |
| CC(C)OC(=O)OCOP(=O)(CO[C@H](C)Cn1cnc2c(N)ncnc21)OCOC(=O)OC(C)C | -12.7% (inactive) | – |
| CC[C@@H]([C@H](C)O)n1ncn(-c2ccc(N3CCN(c4ccc(OC[C@@H]5CO[C@@](Cn6cncn6)(c6ccc(F)cc6F)C5)cc4)CC3)cc2)c1=O | -5.11% (inactive) | – |
| CC(C)C[C@H](NC(=O)[C@H](CCc1ccccc1)NC(=O)CN1CCOCC1)C(=O)N[C@@H](Cc1ccccc1)C(=O)N[C@@H](CC(C)C)C(=O)[C@@]1(C)CO1 | – | 0.192 µM (active) |
| C=C(C)[C@H]1Cc2c(ccc3c2O[C@@H]2COc4cc(OC)c(OC)cc4[C@@H]2C3=O)O1 | – | 6.81 µM (active) |
| CC(=O)N1CCN(c2ccc(OC[C@H]3CO[C@](Cn4ccnc4)(c4ccc(Cl)cc4Cl)O3)cc2)CC1 | -7.77% (inactive) | – |
| N=C(N)c1ccc(OCCCCCOc2ccc(C(=N)N)cc2)cc1 | -28.4% (inactive) | – |
| Cc1nnc(C(=O)NC(C)(C)c2nc(C(=O)NCc3ccc(F)cc3)c(O)c(=O)n2C)o1 | 0% (inactive) | – |
| O=c1ccc2ccccc2o1 | 0% (inactive) | – |
| CCOc1cc2ncc(C#N)c(Nc3ccc(OCc4ccccn4)c(Cl)c3)c2cc1NC(=O)/C=C/CN(C)C | -7.24% [at 11.2 µM] (inactive) | – |
| C=CC(=O)Nc1cc(Nc2nccc(-c3cn(C)c4ccccc34)n2)c(OC)cc1N(C)CCN(C)C | – | 10.8 µM (active) |
| Cc1cc(-n2c(=O)[nH]c(=O)n(C)c2=O)ccc1Oc1ccc(S(=O)(=O)C(F)(F)F)cc1 | -28% (inactive) | – |
| C=CC1(C)CC(=O)C2(O)C(C)(O1)C(OC(C)=O)C(OC(=O)CCN(C)C)C1C(C)(C)CCC(O)C12C (configuration not stated) | -10.2% (inactive) | – |
| C[C@]12CC[C@H](O)C[C@H]1CCC1C2CC[C@]2(C)[C@@H](c3ccc(=O)oc3)C[C@H]3O[C@]132 (some centres not stated) | – | 15.2 µM (active) |
| CCN1CCN(Cc2ccc(Nc3ncc(F)c(-c4cc(F)c5nc(C)n(C(C)C)c5c4)n3)nc2)CC1 | – | 8.57 µM (active) |
| CCn1cc(C(=O)O)c(=O)c2cc(F)c(N3CCNC(C)C3)c(F)c21 (configuration not stated) | 0% (inactive) | – |
| COc1cccc2c1C(=O)c1c(O)c3c(c(O)c1C2=O)C[C@@](O)(C(=O)CO)C[C@@H]3O[C@H]1C[C@H](N)[C@@H](O)[C@H](C)O1 | – | 2.15 µM (active) |
| CC(CN(C)C)CN1c2ccccc2CCc2ccccc21 (configuration not stated) | 2.82% (inactive) | – |
| CC(C)C(=O)Oc1ccc(CO)cc1[C@H](CCN(C(C)C)C(C)C)c1ccccc1 | -16.1% (inactive) | – |
